Source: PubChem BioAssay (The Scripps Research Institute Molecular Screening Center)
A selection: hits, their analogues and other compounds. The true share with any hit is near 3.4%.
pPAFAH FP inh = inhibitors of human plasma PAF acetylhydrolase (pPAFAH). Q13093. recombinant pPAFAH, FP-rhodamine probe fluorescence polarization. inhibition, % at 3.39 µM. hit rate 1.5% among 330,000;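 active means inhibition above the mean inhibition across the screen plus 3 SD, cut at about 25% in these data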;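 further: inhibitors block binding of the rhodamine activity-based probe so polarization drops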
PAFAH1B3 FP inh = PAFAH1B3 (human) inhibition; Q15102; recombinant PAFAH1B3, FP-rhodamine probe, fluorescence polarization; inhibition, % at 3.39 µM; hit rate 0.28% among 340,000;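 active means inhibition above the screen-wide average of all tested compounds plus 3 SD, cut at about 25% in these data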
Target sequence (Q15102 whole entry, looked up): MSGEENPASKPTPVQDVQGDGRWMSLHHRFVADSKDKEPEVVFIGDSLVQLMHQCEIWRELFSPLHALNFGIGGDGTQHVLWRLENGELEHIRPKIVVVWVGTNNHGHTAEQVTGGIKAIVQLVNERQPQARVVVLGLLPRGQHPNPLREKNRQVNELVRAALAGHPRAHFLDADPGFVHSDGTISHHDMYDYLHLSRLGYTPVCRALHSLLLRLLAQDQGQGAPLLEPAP
PAFAH1B2 inh = PAFAH1B2 (human) inhibition; recombinant PAFAH1B2, FP-rhodamine activity probe, fluorescence polarization; P68402; hit rate 1.2% among 340,000; inhibition, % at 3.39 µM;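 active means inhibition above the mean of all tested compounds plus 3 SD, cut at about 24% in these data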
PP1 inh = blocks human PP1-alpha phosphatase, a PP5 counter-screen. AID 2235. P62136. hit rate 0.9% among 320,000. inhibition, % at 6.7 µM. purified PP1alpha, OMFP fluorescence;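 active means inhibition above the mean inhibition of all tested compounds plus 3 SD, computed separately for each screening campaign, cut at about 15% in these data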
Target sequence (P62136 whole entry, looked up): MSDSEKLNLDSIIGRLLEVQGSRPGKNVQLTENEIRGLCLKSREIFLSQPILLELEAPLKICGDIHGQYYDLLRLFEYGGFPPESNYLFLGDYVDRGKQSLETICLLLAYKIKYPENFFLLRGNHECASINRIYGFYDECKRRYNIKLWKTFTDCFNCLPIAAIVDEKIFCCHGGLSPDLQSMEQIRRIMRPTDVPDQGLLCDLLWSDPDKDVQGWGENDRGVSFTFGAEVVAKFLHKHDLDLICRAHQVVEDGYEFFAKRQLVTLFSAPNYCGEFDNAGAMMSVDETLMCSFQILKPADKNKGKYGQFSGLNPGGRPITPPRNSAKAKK
PAFAH2 FP inh = inhibitors of human PAFAH2; recombinant PAFAH2, FP-rhodamine activity probe, fluorescence polarization; inhibition, % at 3.39 µM; hit rate 0.99% among 340,000; AID 492956;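 active means inhibition above the mean over all tested compounds plus 3 SD, cut at about 30% in these data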;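 further: inhibitors block probe labeling of enzyme so polarization drops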
PP5 primary = inhibitors of human protein phosphatase 5 (PP5); purified PP5c, OMFP substrate fluorescence; hit rate 0.18% among 320,000; inhibition, % at 6.7 µM;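 active means inhibition above the campaign's mean inhibition across all tested compounds plus 3 SD, cut at about 9.5% in these data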
PAFAH2 FP conf = PAFAH2 (human) inhibition, confirmed; shares compounds with PAFAH2 FP inh; recombinant PAFAH2, FP-rhodamine activity probe, fluorescence polarization; inhibition, % at 3.39 µM; hit rate 65% among 2,300;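 active means mean inhibition over three repeats above a set limit taken from the earlier primary screen, cut at about 30% in these data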;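 further: inhibitor blocks binding of rhodamine activity probe so polarization falls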
Numbers stand for hits.

Screening Cc1ccc(C(=O)OCC(=O)Nc2ccc(Cl)cn2)s1 returned pPAFAH FP inh inactive, PAFAH1B3 FP inh inactive, PAFAH1B2 inh inactive, PP1 inh inactive, PAFAH2 FP inh 71.4, PP5 primary inactive and PAFAH2 FP conf 62.6.
For COc1ccc(C(C)(C)C)cc1NC(=O)CCNC(=O)c1ccco1 the results were pPAFAH FP inh inactive, PAFAH1B3 FP inh inactive, PAFAH1B2 inh inactive, PP1 inh inactive, PAFAH2 FP inh inactive and PP5 primary inactive.
`Cc1oc(-c2ccc(Cl)cc2)cc1C(=O)O` gave pPAFAH FP inh inactive, PAFAH1B3 FP inh inactive, PAFAH1B2 inh inactive, PP1 inh inactive, PAFAH2 FP inh inactive and PP5 primary inactive.
For O=[N+]([O-])c1ccc(NCc2ccc3c(c2)OCO3)cc1 the results were pPAFAH FP inh inactive, PAFAH1B3 FP inh inactive, PAFAH1B2 inh inactive, PP1 inh inactive, PAFAH2 FP inh inactive and PP5 primary inactive.
Screening S=c1[nH]nc(CSCCOc2ccccc2)o1 returned pPAFAH FP inh inactive, PAFAH1B3 FP inh inactive, PAFAH1B2 inh inactive, PP1 inh inactive, PAFAH2 FP inh inactive and PP5 primary inactive.
`Cc1ccc(NC(=O)COC(=O)c2cc(Cl)ccc2[N+](=O)[O-])cc1` gave pPAFAH FP inh inactive, PAFAH1B3 FP inh inactive, PAFAH1B2 inh inactive, PP1 inh inactive, PAFAH2 FP inh 56, PP5 primary inactive and PAFAH2 FP conf 38.
Screening CCCSc1cc(NCCOC(=O)CCC)c([N+](=O)[O-])c2nonc12 returned pPAFAH FP inh inactive, PAFAH1B3 FP inh inactive, PAFAH1B2 inh inactive, PP1 inh inactive, PAFAH2 FP inh inactive and PP5 primary inactive.
`CN(C)S(=O)(=O)N1CCN(CC(O)COc2ccc(C(=O)c3ccccc3)cc2)CC1` (stereo not drawn) gave pPAFAH FP inh inactive, PAFAH1B3 FP inh inactive, PAFAH1B2 inh inactive, PP1 inh inactive, PAFAH2 FP inh inactive and PP5 primary inactive.
Screening Cc1ccc(S(=O)(=O)ON2C(=O)c3cccc4cccc(c34)C2=O)cc1 returned pPAFAH FP inh inactive, PAFAH1B3 FP inh inactive, PAFAH1B2 inh inactive, PP1 inh inactive, PAFAH2 FP inh 30.2, PP5 primary inactive and PAFAH2 FP conf inactive.
CN(C)c1nc2c(c(N)nn2-c2ccc(Cl)cc2)c(=O)o1 was read as pPAFAH FP inh inactive, PAFAH1B3 FP inh inactive, PAFAH1B2 inh inactive, PP1 inh inactive, PAFAH2 FP inh 47.5, PP5 primary inactive and PAFAH2 FP conf 40.5.
For CCCCNC(=O)c1ccccc1NC(=O)c1ccc2c(c1)OCO2 the results were pPAFAH FP inh inactive, PAFAH1B3 FP inh inactive, PAFAH1B2 inh inactive, PP1 inh inactive, PAFAH2 FP inh 47, PP5 primary inactive and PAFAH2 FP conf 38.
`Cc1cc(C(=O)N/N=C(\CCC(=O)O)c2cccs2)c2ccccc2n1` gave pPAFAH FP inh inactive, PAFAH1B3 FP inh inactive, PAFAH1B2 inh inactive, PP1 inh inactive, PAFAH2 FP inh inactive and PP5 primary inactive.
For CCOC(=O)CCCNC(=O)CCNC(=O)c1ccc(OC)cc1 the results were pPAFAH FP inh inactive, PAFAH1B3 FP inh inactive, PAFAH1B2 inh inactive, PP1 inh inactive, PAFAH2 FP inh inactive and PP5 primary inactive.
Screening O=C(COC(=O)c1ccc(OC(F)F)cc1)NCCC1=CCCCC1 returned pPAFAH FP inh inactive, PAFAH1B3 FP inh inactive, PAFAH1B2 inh inactive, PP1 inh inactive, PAFAH2 FP inh 41, PP5 primary inactive and PAFAH2 FP conf inactive.
O=C(NC1CCCCC1)C(c1ccncc1)N(CC1CCCO1)C(=O)C(F)(F)F (stereo not drawn) was read as pPAFAH FP inh inactive, PAFAH1B3 FP inh inactive, PAFAH1B2 inh inactive, PP1 inh inactive, PAFAH2 FP inh 41, PP5 primary inactive and PAFAH2 FP conf inactive.
Screening N#Cc1ccc(Cl)cc1NC(=O)COC(=O)c1ccc(S(=O)(=O)N2CCCC2)cc1 returned pPAFAH FP inh inactive, PAFAH1B3 FP inh inactive, PAFAH1B2 inh inactive, PP1 inh inactive, PAFAH2 FP inh inactive and PP5 primary inactive.
CC(=O)Nc1cccc(C(=O)OCC(=O)Nc2ccc(Cl)cn2)c1 was read as pPAFAH FP inh inactive, PAFAH1B3 FP inh inactive, PAFAH1B2 inh inactive, PP1 inh inactive, PAFAH2 FP inh 43.5, PP5 primary inactive and PAFAH2 FP conf 33.2.
`O=C(COC(=O)c1ccc(O)cc1)NCCCc1ccccc1` gave PAFAH1B3 FP inh inactive, PAFAH1B2 inh inactive, PAFAH2 FP inh 31.9 and PAFAH2 FP conf inactive.
For O=C(Nc1ccc(Cl)c(Cl)c1)c1csc(-c2ccccc2)n1 the results were pPAFAH FP inh inactive, PAFAH1B3 FP inh inactive, PAFAH1B2 inh inactive, PP1 inh inactive, PAFAH2 FP inh inactive and PP5 primary inactive.
For COc1cccc(OCC(O)CN2CCC(CN3C(=O)c4cccc5cccc(c45)C3=O)CC2)c1 (stereo not drawn) the results were pPAFAH FP inh inactive, PAFAH1B3 FP inh inactive, PAFAH1B2 inh inactive, PP1 inh inactive, PAFAH2 FP inh inactive and PP5 primary inactive.
`Cc1ccc(-c2ccc(/C=C/C(=O)c3ccccc3)o2)cc1` gave pPAFAH FP inh inactive, PAFAH1B3 FP inh inactive, PAFAH1B2 inh inactive, PP1 inh inactive, PAFAH2 FP inh inactive and PP5 primary inactive.
Screening COc1ccc(-n2nc(N)c3c(=O)oc(N(C)C)nc32)cc1 returned pPAFAH FP inh inactive, PAFAH1B3 FP inh inactive, PAFAH1B2 inh inactive, PP1 inh inactive, PAFAH2 FP inh 53.6, PP5 primary inactive and PAFAH2 FP conf 45.4.
For O=C(COC(=O)c1ccc(O)cc1)Nc1ccccc1[N+](=O)[O-] the results were pPAFAH FP inh inactive, PAFAH1B3 FP inh inactive, PAFAH1B2 inh inactive, PP1 inh inactive, PAFAH2 FP inh 69, PP5 primary inactive and PAFAH2 FP conf 67.
Screening Cc1ccc(NC(=O)COC(=O)C2CC2)cc1Cl returned pPAFAH FP inh inactive, PAFAH1B3 FP inh inactive, PAFAH1B2 inh inactive, PP1 inh inactive, PAFAH2 FP inh 79, PP5 primary inactive and PAFAH2 FP conf 69.
For COCC(=O)Nc1c(C(=O)Nc2ccc3c(c2)OCO3)oc2ccccc12 the results were pPAFAH FP inh inactive, PAFAH1B3 FP inh inactive, PAFAH1B2 inh inactive, PP1 inh inactive, PAFAH2 FP inh inactive and PP5 primary inactive.
`COc1ccccc1Sc1nc(-c2ccccc2)ncc1OC` gave pPAFAH FP inh inactive, PAFAH1B3 FP inh inactive, PAFAH1B2 inh inactive, PP1 inh inactive, PAFAH2 FP inh inactive and PP5 primary inactive.
`CCC(C)NC(=O)COC(=O)c1csc2c1CCCC2` (stereo not drawn) gave pPAFAH FP inh inactive, PAFAH1B3 FP inh inactive, PAFAH1B2 inh inactive, PP1 inh inactive, PAFAH2 FP inh 57, PP5 primary inactive and PAFAH2 FP conf 47.
Screening O=C(O)/C=C/c1ccc(S(=O)(=O)NCc2ccco2)cc1 returned pPAFAH FP inh inactive, PAFAH1B3 FP inh inactive, PAFAH1B2 inh inactive, PP1 inh inactive, PAFAH2 FP inh inactive and PP5 primary inactive.
`Clc1cccc(N2CCN(CCCN3CCN(c4ccccc4)CC3)CC2)c1` gave PAFAH1B3 FP inh inactive, PAFAH1B2 inh inactive and PAFAH2 FP inh inactive.
